Results filed as inconclusive are left out. Calls of active or inactive are those of the source. Calls come from the whole dose curve; as a rule, active = well fitted curve in the direction sought with a large enough effect in the repeat runs; inconclusive = weak or mixed curves; inactive = no such curve, though single readings can be large; an effect the other way counts as inactive or inconclusive.
Experiments:
[1] = qHTS RealTime-Glo MT Cell Viability Assay in HEK293 cells - 16 hour (AID 1224872); note: nearly all actives have a fitted effect of over 50% in size; note: potency is the fitted concentration of half-maximal effect; for activity change, negative = cytotoxicity: top concentration of the series differs between compounds
In short: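 Quantitative high-throughput screen of the Tox21 10K library in HEK293: cells and RealTime-Glo reagents plated together, compound added at 5 h, luminescence monitored through 40 h at 37 C.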

[2] = qHTS RealTime-Glo MT Cell Viability Assay in HepG2 cells - 8 hour (AID 1224873); note: nearly all actives have a fitted effect of over 55% in size
In short: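 HepG2 cells (600/well) mixed with RealTime-Glo MT reagent, settled 5 h at 37 C/5% CO2 before compound addition. Nonlytic NanoLuc luminescence from viable-cell prosubstrate reduction read repeatedly during 40 h treatment at 37 C.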

[3] = qHTS RealTime-Glo MT Cell Viability Assay in HEK293 cells - 40 hour (AID 1224874); conditions: RealTime-Glo luminescence; max response: stronger effect = lower value; note: nearly all actives have a fitted effect of over 50% in size; note: potency is the fitted concentration of half-maximal effect
In short: (§1)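 Kinetic, non-lysing viability readout. Seed HEK293 (600/well) with reagent, incubate 5 h at 37 C/5% CO2, pin 23 nL compound in DMSO, incubate at 37 C, read luminescence at 0, 8, 16, 24, 32, 40 h.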

[4] = A CellTox Green Cytotoxicity Assay to monitor cytotoxicity in HEK293 cells - 24 hour (AID 1224875); note: series mostly up to about 77 µM; nearly all actives have a fitted effect of over 45% in size
In short: (§2)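 Real-time, in one plate: 600 HEK293 cells/well with dead-cell DNA dye, pinned compound after 5 h, 37 C incubation over 40 h; viable cells give no appreciable fluorescence.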

[5] = A CellTox Green Cytotoxicity Assay to monitor cytotoxicity in HepG2 cells - 16 hour (AID 1224876); note: nearly all actives have a fitted effect of over 45% in size
In short: (§3)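 Cytotoxicity was tracked as dead-cell DNA fluorescence in HepG2 cells treated with test compounds at 37 C; each time-point value comes from one kinetic series spanning 0, 8, 16, 24, 32 and 40 h.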

[6] = qHTS RealTime-Glo MT Cell Viability Assay in HepG2 cells - 32 hour (AID 1224877); note: nearly all actives have a fitted effect of over 55% in size
In short: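 Compound treatment began 5 h after plating HepG2 cells (600/well) with NanoLuc luciferase and prosubstrate. Plates stayed at 37 C for 40 h; luminescence was captured at six time points, 0 h through 40 h.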

[7] = A CellTox Green Cytotoxicity Assay to monitor cytotoxicity in HepG2 cells - 40 hour (AID 1224879); note: nearly all actives have a fitted effect of over 40% in size; note: potency is the fitted concentration of half-maximal effect
In short: as §3

[8] = qHTS RealTime-Glo MT Cell Viability Assay in HEK293 cells - 0 hour (AID 1224880); note: top concentration of the series differs between compounds; nearly all actives have a fitted effect of over 45% in size
In short: as §1

[9] = A CellTox Green Cytotoxicity Assay to monitor cytotoxicity in HEK293 cells - 32 hour (AID 1224881); note: nearly all actives have a fitted effect of over 40% in size
In short: as §2

[10] = A CellTox Green Cytotoxicity Assay to monitor cytotoxicity in HepG2 cells - 24 hour (AID 1224878); note: nearly all actives have a fitted effect of over 45% in size
In short: as §3
% is set by controls: 0 for no effect and ±100 for the full control effect.

O=C1CCCN1CCO
inactive: Potency [1] | outcome [2] | max response [3] -23.9% | Potency [4] | Potency [5] | Potency [6] | Potency [7] | Potency [8] | Potency [9]

COc1ccc(C(=O)Nc2ccccc2)cc1[N+](=O)[O-]
active: Potency [1] 24.7 µM | Potency [3] 24.7 µM
inactive: outcome [2] | Potency [5] | Potency [6] | Potency [7] | Potency [8]

C(/C=C/C=C/Nc1ccccc1)=Nc1ccccc1
inactive: Potency [1] | outcome [2] | max response [3] -15.7% | Potency [4] | Potency [5] | Potency [6] | Potency [7] | Potency [8] | Potency [9]

c1ccc(CN(Cc2ccccc2)Cc2ccccc2)cc1
active: Potency [7] 15.5 µM
inactive: Potency [1] | outcome [2] | max response [3] 4.19% | Potency [4] | Potency [5] | Potency [6] | Potency [8] | Potency [9]

O=C(OCCOCCOCCOC(=O)c1ccccc1)c1ccccc1
inactive: Potency [1] | outcome [2] | max response [3] 13.2% | Potency [4] | Potency [5] | Potency [6] | Potency [8] | Potency [9]

O=C(OC1C[C@H]2CC[C@@H](C1)[N+]21CCCC1)C(O)(c1ccccc1)c1ccccc1 (stereo partly drawn)
inactive: Potency [1] | outcome [2] | max response [3] 0.515% | Potency [4] | Potency [5] | Potency [6] | Potency [7] | Potency [8] | Potency [9]

CC(=O)c1ccc(Cl)c(Cl)c1Cl
inactive: Potency [1] | outcome [2] | max response [3] -19.2% | Potency [5] | Potency [6] | Potency [10] | Potency [7] | Potency [8]

FC1(F)C(F)(F)C(F)(F)C2(F)C(F)(C1(F)F)C(F)(F)C(F)(F)C1(F)C(F)(F)C(F)(F)C(F)(F)C(F)(F)C12F (stereo not drawn)
inactive: Potency [1] | outcome [2] | max response [3] 0.279% | Potency [4] | Potency [5] | Potency [6] | Potency [7] | Potency [8] | Potency [9]

COc1cc(CNC(=O)CCCC/C=C/C(C)C)ccc1O
active: Potency [1] 4.25 µM | Potency [3] 8.48 µM
inactive: outcome [2] | Potency [4] | Potency [5] | Potency [6] | Potency [7] | Potency [8] | Potency [9]

CCc1ccc2c(c1)C(=O)c1ccccc1C2=O
inactive: Potency [1] | outcome [2] | max response [3] 11.6% | Potency [4] | Potency [5] | Potency [6] | Potency [7] | Potency [9]

Cc1c(Cl)cccc1[N+](=O)[O-]
inactive: Potency [1] | outcome [2] | max response [3] -7.04% | Potency [4] | Potency [5] | Potency [6] | Potency [7] | Potency [8] | Potency [9]

FC(F)(Cl)C(F)(Cl)Cl
inactive: Potency [1] | outcome [2] | Potency [4] | Potency [5] | Potency [6] | Potency [10] | Potency [7] | Potency [8] | Potency [9]

C[C@H]1C[C@H]2[C@@H]3CCC4=CC(=O)C=C[C@]4(C)[C@@]3(F)[C@@H](O)C[C@]2(C)[C@@]1(O)C(=O)COP(=O)(O)O
inactive: Potency [1] | outcome [2] | Potency [4] | Potency [5] | Potency [6] | Potency [10] | Potency [7] | Potency [8] | Potency [9]

Cc1nc2sccn2c(=O)c1CCN1CCC(=C(c2ccc(F)cc2)c2ccc(F)cc2)CC1
active: Potency [1] 3.01 µM
inactive: outcome [2] | Potency [4] | Potency [5] | Potency [6] | Potency [10] | Potency [7] | Potency [9]

CC(C)(O)C(=O)O
inactive: Potency [1] | outcome [2] | Potency [4] | Potency [5] | Potency [6] | Potency [10] | Potency [7] | Potency [8] | Potency [9]

NC(=O)c1cc[n+](CC2=C(C(=O)[O-])N3C(=O)[C@@H](NC(=O)Cc4cccs4)[C@H]3SC2)cc1
inactive: Potency [1] | outcome [2] | Potency [4] | Potency [5] | Potency [6] | Potency [10] | Potency [7] | Potency [8] | Potency [9]

Nc1cccc2c(=O)[nH][nH]c(=O)c12
inactive: Potency [1] | outcome [2] | Potency [4] | Potency [5] | Potency [6] | Potency [10] | Potency [7] | Potency [8] | Potency [9]

C1CCN(CN2CCCCC2)CC1
inactive: Potency [1] | outcome [2] | Potency [4] | Potency [5] | Potency [6] | Potency [10] | Potency [7] | Potency [8] | Potency [9]

CO[C@@H]1COCC[C@@H]1N[C@@H]1CC[C@@](C(=O)N2CCc3ncc(C(F)(F)F)cc3C2)(C(C)C)C1
inactive: outcome [2] | Potency [4] | Potency [5] | Potency [6] | Potency [10] | Potency [7] | Potency [9]
active: Potency [1] 17.3 µM

COC=O
inactive: activity change, negative = cytotoxicity [1] 11.7% [at 6.97 µM] | viability change, negative = cytotoxic [2] 6.21% [at 6.97 µM] | activity change [4] -10.8% [at 6.97 µM, stronger effect = higher value] | cytotoxicity increase [5] -4.94% [at 6.97 µM] | activity change, negative = cytotoxic [6] 2.87% [at 6.97 µM] | cytotoxicity [10] -6.04% [at 6.97 µM] | cytotoxicity increase [7] -7.18% [at 6.97 µM] | activity change, negative = cytotoxicity [8] -6.16% [at 6.97 µM] | cytotoxicity increase [9] -12.1% [at 6.97 µM]

O=C(O)c1cc(C(=O)O)c(C(=O)O)cc1C(=O)O
inactive: Potency [1] | outcome [2] | Potency [4] | Potency [5] | Potency [6] | Potency [10] | Potency [7] | Potency [8] | Potency [9]

O=C(O)c1ccc2c(c1)nc(C(=O)NC1CCN(C3CC3)CC1)n2Cc1cc(-c2ccc(Cl)s2)on1
inactive: activity change, negative = cytotoxicity [1] 7.22% [at 15.8 µM] | viability change, negative = cytotoxic [2] -2.47% [at 15.8 µM] | activity change [4] 1.12% [at 15.8 µM, stronger effect = higher value] | cytotoxicity increase [5] -9.11% [at 15.8 µM] | activity change, negative = cytotoxic [6] -3.33% [at 15.8 µM] | cytotoxicity [10] -2.25% [at 15.8 µM] | cytotoxicity increase [7] -6.87% [at 15.8 µM] | activity change, negative = cytotoxicity [8] -5.93% [at 15.8 µM] | cytotoxicity increase [9] 1.64% [at 15.8 µM]

CCCCCCCCCCCCSCCOCCO
inactive: Potency [1] | outcome [2] | Potency [4] | Potency [5] | Potency [6] | Potency [10] | Potency [7] | Potency [9]

O=c1[nH][nH]c2ccccc12
inactive: Potency [1] | outcome [2] | Potency [4] | Potency [5] | Potency [6] | Potency [10] | Potency [7] | Potency [8] | Potency [9]

Source: PubChem BioAssay (Tox21)
